We go through 37 targets from the supplement of paper PMC10849652.

About 7,900 targets were measured; listed, in parts, are those with a hit and a random draw of the rest. About 0.6% of all pairs of compound and target were hits. Unmarked numbers belong to inactive results.

UniProt Q15005, sequence (Q15005 whole entry, looked up): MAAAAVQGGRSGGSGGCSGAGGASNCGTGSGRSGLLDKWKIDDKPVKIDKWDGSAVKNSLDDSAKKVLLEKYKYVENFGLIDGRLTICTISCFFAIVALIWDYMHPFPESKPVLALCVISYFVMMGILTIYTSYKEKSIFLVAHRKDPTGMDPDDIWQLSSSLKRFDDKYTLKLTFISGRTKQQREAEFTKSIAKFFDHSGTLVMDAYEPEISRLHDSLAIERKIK
UniProt Q07157, sequence (Q07157 whole entry, looked up): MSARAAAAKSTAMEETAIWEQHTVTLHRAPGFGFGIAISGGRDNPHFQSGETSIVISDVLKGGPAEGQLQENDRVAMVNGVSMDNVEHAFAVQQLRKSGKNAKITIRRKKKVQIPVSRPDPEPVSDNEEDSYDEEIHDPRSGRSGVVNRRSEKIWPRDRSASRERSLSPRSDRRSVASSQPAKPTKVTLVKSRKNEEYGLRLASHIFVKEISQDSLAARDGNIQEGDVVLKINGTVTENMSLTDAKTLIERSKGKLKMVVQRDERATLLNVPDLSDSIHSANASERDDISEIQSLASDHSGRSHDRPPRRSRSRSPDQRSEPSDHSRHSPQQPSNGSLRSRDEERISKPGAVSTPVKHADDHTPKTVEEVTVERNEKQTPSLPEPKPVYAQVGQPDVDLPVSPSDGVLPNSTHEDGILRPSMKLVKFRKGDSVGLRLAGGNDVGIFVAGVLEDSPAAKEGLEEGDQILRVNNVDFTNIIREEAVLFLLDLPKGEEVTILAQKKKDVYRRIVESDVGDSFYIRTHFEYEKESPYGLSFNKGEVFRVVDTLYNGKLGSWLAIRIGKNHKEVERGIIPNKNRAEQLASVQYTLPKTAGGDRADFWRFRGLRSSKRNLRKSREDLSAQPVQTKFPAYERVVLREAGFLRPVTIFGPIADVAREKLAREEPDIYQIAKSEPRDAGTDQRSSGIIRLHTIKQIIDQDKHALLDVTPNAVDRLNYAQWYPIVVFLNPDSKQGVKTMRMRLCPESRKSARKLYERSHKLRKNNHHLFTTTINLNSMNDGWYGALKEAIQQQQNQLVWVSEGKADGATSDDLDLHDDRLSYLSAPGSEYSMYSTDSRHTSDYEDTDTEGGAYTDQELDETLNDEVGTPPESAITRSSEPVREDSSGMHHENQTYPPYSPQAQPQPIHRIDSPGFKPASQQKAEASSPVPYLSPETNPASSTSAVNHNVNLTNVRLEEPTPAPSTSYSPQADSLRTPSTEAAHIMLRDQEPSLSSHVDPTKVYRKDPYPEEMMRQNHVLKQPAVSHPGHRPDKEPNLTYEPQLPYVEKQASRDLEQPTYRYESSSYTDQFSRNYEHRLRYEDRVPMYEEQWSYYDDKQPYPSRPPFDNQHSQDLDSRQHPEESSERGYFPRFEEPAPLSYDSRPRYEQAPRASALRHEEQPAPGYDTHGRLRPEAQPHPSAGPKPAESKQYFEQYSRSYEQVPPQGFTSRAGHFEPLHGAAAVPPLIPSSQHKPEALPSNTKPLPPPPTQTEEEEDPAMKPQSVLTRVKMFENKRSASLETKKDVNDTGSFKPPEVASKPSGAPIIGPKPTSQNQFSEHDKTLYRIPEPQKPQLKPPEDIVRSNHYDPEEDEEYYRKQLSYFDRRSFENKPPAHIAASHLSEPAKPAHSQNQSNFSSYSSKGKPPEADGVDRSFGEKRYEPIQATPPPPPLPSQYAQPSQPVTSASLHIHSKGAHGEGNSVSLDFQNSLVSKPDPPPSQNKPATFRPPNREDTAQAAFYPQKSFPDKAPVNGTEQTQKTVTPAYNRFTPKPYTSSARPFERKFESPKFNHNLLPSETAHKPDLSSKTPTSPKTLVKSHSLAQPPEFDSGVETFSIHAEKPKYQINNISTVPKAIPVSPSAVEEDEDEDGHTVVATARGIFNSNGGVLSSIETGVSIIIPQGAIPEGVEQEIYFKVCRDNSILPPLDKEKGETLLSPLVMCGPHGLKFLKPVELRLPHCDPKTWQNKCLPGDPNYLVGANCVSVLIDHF
UniProt Q8WU79, sequence (Q8WU79 whole entry, looked up): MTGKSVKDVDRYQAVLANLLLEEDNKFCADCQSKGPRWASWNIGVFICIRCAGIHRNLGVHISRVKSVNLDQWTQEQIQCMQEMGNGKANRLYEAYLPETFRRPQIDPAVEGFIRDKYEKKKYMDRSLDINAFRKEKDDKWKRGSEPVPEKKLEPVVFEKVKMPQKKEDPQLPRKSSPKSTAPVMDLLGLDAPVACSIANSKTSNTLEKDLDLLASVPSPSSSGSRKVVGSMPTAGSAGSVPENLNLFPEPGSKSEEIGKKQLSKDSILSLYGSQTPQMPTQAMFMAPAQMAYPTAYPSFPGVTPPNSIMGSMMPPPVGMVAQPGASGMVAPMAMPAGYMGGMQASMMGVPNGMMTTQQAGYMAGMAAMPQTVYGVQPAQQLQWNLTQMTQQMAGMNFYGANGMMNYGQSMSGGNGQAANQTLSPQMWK
UniProt O00193, sequence (O00193 whole entry, looked up): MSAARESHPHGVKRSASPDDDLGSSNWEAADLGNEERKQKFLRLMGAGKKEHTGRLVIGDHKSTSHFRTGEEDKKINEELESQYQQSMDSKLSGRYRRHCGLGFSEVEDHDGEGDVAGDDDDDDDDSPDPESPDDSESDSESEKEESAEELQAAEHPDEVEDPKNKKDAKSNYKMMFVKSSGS
UniProt Q8NEW0, sequence (Q8NEW0 whole entry, looked up): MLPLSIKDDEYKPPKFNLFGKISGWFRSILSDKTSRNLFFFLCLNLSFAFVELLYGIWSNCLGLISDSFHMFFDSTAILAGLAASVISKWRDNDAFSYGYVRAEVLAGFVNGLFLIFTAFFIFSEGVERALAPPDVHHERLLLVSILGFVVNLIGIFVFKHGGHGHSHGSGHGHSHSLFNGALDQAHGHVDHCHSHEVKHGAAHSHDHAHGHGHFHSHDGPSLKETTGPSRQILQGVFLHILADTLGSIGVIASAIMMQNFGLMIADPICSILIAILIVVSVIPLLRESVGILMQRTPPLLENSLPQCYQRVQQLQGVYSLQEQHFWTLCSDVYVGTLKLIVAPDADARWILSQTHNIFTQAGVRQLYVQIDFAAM
UniProt Q96DW6, sequence (Q96DW6 whole entry, looked up): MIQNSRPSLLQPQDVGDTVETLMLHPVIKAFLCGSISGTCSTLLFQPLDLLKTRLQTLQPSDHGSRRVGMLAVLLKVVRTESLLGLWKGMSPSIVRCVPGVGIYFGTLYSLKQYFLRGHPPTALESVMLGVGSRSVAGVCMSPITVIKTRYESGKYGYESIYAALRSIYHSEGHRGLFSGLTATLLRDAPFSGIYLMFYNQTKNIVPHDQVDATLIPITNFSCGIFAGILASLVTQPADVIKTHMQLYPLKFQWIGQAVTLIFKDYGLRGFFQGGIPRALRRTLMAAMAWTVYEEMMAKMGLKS
UniProt Q8WUH2, sequence (Q8WUH2 whole entry, looked up): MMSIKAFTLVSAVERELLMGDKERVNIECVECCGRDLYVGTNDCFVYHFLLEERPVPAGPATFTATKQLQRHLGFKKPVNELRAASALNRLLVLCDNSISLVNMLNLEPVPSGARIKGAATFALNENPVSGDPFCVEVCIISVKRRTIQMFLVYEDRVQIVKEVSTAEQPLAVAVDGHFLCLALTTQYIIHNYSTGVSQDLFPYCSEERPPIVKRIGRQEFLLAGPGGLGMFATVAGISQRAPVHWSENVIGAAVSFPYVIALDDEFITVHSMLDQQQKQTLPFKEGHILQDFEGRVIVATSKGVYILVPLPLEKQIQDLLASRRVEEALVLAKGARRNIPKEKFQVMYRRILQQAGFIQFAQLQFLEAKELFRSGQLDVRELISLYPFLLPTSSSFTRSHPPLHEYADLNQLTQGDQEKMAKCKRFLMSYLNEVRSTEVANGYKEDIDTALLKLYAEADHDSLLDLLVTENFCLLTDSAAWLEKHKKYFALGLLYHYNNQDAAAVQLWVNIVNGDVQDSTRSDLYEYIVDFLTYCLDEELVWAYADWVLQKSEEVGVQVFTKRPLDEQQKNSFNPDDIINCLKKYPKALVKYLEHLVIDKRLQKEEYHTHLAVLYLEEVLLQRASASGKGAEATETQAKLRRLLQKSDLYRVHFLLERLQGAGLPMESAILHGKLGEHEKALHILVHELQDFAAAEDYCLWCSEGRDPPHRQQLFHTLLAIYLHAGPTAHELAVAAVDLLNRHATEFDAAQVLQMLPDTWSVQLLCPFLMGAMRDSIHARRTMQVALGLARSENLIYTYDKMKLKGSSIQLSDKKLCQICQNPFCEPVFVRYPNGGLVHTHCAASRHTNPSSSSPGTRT
UniProt P35270, sequence (P35270 whole entry, looked up): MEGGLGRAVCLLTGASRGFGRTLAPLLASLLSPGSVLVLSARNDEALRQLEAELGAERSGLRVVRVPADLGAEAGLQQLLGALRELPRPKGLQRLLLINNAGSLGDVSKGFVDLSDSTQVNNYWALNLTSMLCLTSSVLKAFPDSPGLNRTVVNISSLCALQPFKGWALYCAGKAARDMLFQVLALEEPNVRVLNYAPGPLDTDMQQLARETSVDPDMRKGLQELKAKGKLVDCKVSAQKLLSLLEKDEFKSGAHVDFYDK
UniProt Q9NYB0, sequence (Q9NYB0 whole entry, looked up): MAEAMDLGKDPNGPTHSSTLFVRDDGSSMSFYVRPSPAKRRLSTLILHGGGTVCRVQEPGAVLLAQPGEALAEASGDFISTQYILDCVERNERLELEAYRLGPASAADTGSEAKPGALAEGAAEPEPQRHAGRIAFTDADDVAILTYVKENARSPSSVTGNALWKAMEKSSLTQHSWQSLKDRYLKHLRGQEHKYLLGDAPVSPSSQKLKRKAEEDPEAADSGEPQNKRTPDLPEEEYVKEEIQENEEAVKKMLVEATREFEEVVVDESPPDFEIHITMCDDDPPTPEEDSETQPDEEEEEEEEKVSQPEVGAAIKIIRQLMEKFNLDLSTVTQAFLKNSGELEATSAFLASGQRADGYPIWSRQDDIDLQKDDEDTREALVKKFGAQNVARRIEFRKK
UniProt Q9UMY4, sequence (Q9UMY4 whole entry, looked up): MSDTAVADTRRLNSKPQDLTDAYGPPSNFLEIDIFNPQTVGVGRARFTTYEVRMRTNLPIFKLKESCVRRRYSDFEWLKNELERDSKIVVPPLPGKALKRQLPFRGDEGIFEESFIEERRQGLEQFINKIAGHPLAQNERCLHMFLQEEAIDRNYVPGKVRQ

Compound in the first test: CC(=O)c1cnc2ccc(-c3cc(Cl)c(O)c(Cl)c3)nc2c1N[C@H]1CC[C@H](CN(C)C)CC1
The test is described as follows: log2 fold change, soluble protein after heating vs DMSO (PISA); higher = thermal stabilisation; K562 cells, 10 uM, 30 min; active = over 0.2 and 3.5 SD of the protein, either way, in both replicates (recomputed). Put shortly: (§1)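 K562 cells at 2×10^6 cells/mL were treated with 10 μM compound for 30 min. Aliquots were heated for 3 min across 48°C-58°C, pooled, and extracted in PBS with 0.5% NP-40 at 4°C; soluble protein was the supernatant after 21,000xg for 90 min. Soluble protein was quantified by TMTpro 16plex LC-MS/MS with channel sums equalised, and reported as log2 fold change in thermal stability against DMSO controls, with values from duplicates.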
In the case of TIMM13 (UniProt Q9Y5L4), the log2 fold change is 0.01.
Take SLC25A38 (UniProt Q96DW6): the log2 fold change was 0.003.
On the same count and under the same terms, next, SMARCA5 (UniProt O60264): 0.103; TEX30 (UniProt Q5JUR7): -0.048; SMG1 (UniProt Q96Q15): -0.002.
Turning to SNRPD3 (UniProt P62318), the log2 fold change was 0.067.
Take SUPT5H (UniProt O00267): the log2 fold change is 0.066.
The same measure, in the same setting: under SPAST (UniProt Q9UBP0) stands -0.073; under TBCD (UniProt Q9BTW9), -0.004.
With SMAP (UniProt O00193), the log2 fold change was -0.021.
The same measure, in the same setting: next, SPR (UniProt P35270): 0.344.
On the same count and under the same terms, next, TAOK3 (UniProt Q9H2K8): -0.48 (active); SP3 (UniProt Q02447): -0.007.
The same measure, in the same setting: under STOM (UniProt P27105) stands -0.018; under TJP1 (UniProt Q07157), -0.443 (active); under SLC30A10 (UniProt Q6XR72), -0.019.
As for SPCS2 (UniProt Q15005), the log2 fold change is -0.039.
Same read-out and setting: next, TM9SF4 (UniProt Q92544): -0.016.
The same measure, in the same setting: next, STAT5B (UniProt P51692): 0.018; SRSF10 (UniProt O75494): -0.047.
Still for that read-out and setting: under SNX12 isoform 1 (UniProt Q9UMY4) stands -0.069; under TBC1D15 isoform 3 (UniProt Q8TC07), 0.009; under SYMPK (UniProt Q92797), -0.057.
For the target TBC1D23 (UniProt Q9NUY8), the log2 fold change is -0.067.
For the target SMAP2 (UniProt Q8WU79), the log2 fold change is 0.039.
Consider SNX5 (UniProt Q9Y5X3), for which the log2 fold change was -0.167.
On the same count and under the same terms, under SNX9 (UniProt Q9Y5X1) stands -0.043; under SRPRB (UniProt Q9Y5M8), -0.014.
TANGO6 (UniProt Q9C0B7): the log2 fold change is 0.052.
On the same count and under the same terms, under TGFBRAP1 (UniProt Q8WUH2) stands -0.119.
Turning to TANK (UniProt Q92844), the log2 fold change is -0.181.
In the case of TBRG4 (UniProt Q969Z0), the log2 fold change is -0.188.
The same measure, in the same setting: next, TERF2IP (UniProt Q9NYB0): -0.151.
As for STK25 (UniProt O00506), the log2 fold change is 0.
The same measure, in the same setting: next, SLC27A4 (UniProt Q6P1M0): -0.034.
The same measure, in the same setting: under SMC5 (UniProt Q8IY18) stands -0.045; under SLC30A7 (UniProt Q8NEW0), 0.032.

Compound in another test: CC(C)(C)Cn1c(N)nc2ccc(-c3[nH]c(C(C)(C)C)nc3-c3ccc(F)cc3)nc21 [ralimetinib]
The description is as above. Put shortly:
as §1
Consider TIMM13 (UniProt Q9Y5L4), for which the log2 fold change is -0.008.
The same measure, in the same setting: under SLC25A38 (UniProt Q96DW6) stands -0.053; under SMARCA5 (UniProt O60264), 0.033; under TEX30 (UniProt Q5JUR7), 0.053.
The same measure, in the same setting: under SMG1 (UniProt Q96Q15) stands 0.012; under SNRPD3 (UniProt P62318), -0.022.
With SUPT5H (UniProt O00267), the log2 fold change is -0.009.
Take SPAST (UniProt Q9UBP0): the log2 fold change was 0.015.
As to TBCD (UniProt Q9BTW9), the log2 fold change was 0.01.
On the same count and under the same terms, next, SMAP (UniProt O00193): 0.007.
With SPR (UniProt P35270), the log2 fold change is 0.017.
Same read-out and setting: under TAOK3 (UniProt Q9H2K8) stands 0.009; under SP3 (UniProt Q02447), 0; under STOM (UniProt P27105), -0.054.
As for TJP1 (UniProt Q07157), the log2 fold change was 0.028.
For the target SLC30A10 (UniProt Q6XR72), the log2 fold change was -0.014.
On to SPCS2 (UniProt Q15005), for which the log2 fold change is -0.047.
Same read-out and setting: under TM9SF4 (UniProt Q92544) stands 0.031; under STAT5B (UniProt P51692), 0.121; under SRSF10 (UniProt O75494), 0.185.
Same read-out and setting: next, SNX12 isoform 1 (UniProt Q9UMY4): -0.011; TBC1D15 isoform 3 (UniProt Q8TC07): 0.041; SYMPK (UniProt Q92797): 0.099.
On the same count and under the same terms, next, TBC1D23 (UniProt Q9NUY8): 0.002; SMAP2 (UniProt Q8WU79): 0.048.
Regarding SNX5 (UniProt Q9Y5X3), the log2 fold change was -0.038.
With SNX9 (UniProt Q9Y5X1), the log2 fold change was 0.005.
With SRPRB (UniProt Q9Y5M8), the log2 fold change is 0.034.
The same measure, in the same setting: under TANGO6 (UniProt Q9C0B7) stands 0.197; under TGFBRAP1 (UniProt Q8WUH2), 0.33.
Same read-out and setting: next, TANK (UniProt Q92844): 0.034; TBRG4 (UniProt Q969Z0): -0.134; TERF2IP (UniProt Q9NYB0): 0.038.
The same measure, in the same setting: under STK25 (UniProt O00506) stands 0.015.
Consider SLC27A4 (UniProt Q6P1M0), for which the log2 fold change was 0.003.
Same read-out and setting: under SMC5 (UniProt Q8IY18) stands 0.046.
For the target SLC30A7 (UniProt Q8NEW0), the log2 fold change was -0.098.
